Results published in PubChem BioAssay (NCATS).
Results filed as inconclusive are left out. Values without a mark were called inactive. Calls come from the whole dose curve; as a rule, active = well fitted cell-killing curve with a large enough effect; inconclusive = small, poorly fitted or top-dose-only effect, or effect the other way; inactive = flat fitted curve, though single readings scatter.

Each molecule was assayed on HeLa (assay: Primary qHTS to identify gynecologic anti-cancer compounds using libraries of approved drugs and bioactive compounds (AID 1345084; note: nearly all actives have a fitted effect of over 55% in size)). Conditions: Gynecologic cancer cell panel viability, ATPlite luminescence, 48 h; series mostly up to 57.5 µM; activity change, negative = cytotoxicity: at the top concentration.
Outline: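 Five-concentration response, 48 h; readout is ATP-driven luciferase luminescence.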
% is set by controls: 0 for no effect and ±100 for the full control effect.

Compared with Cc1ccc(-c2c(-c3nn(C)c4ncnc(N5CC[C@H](N6CCCCC6)C5)c34)cnn2C)cc1, O=C(/C=C/C=C/c1ccc2c(c1)OCO2)N1CCCCC1 is lower in “activity change, negative = cytotoxicity” value: 17.8% for the first, 0% for the second.

Going from Nc1nc(COC(=O)c2ccc([N+](=O)[O-])cc2)nc(Nc2ccccc2)n1 to COC(=O)c1[nH]c(=O)c2ccccc2c1-c1ccc[nH]1, the “activity change, negative = cytotoxicity” value falls from -1.79% to -6.18%.

First: Cc1ccc(C)c(NC(=O)CNS(=O)(=O)c2ccc3[nH]c(=O)oc3c2)c1
Second: Cc1nnc(-c2sc(NC(=O)[C@H](C(C)C)n3c(=O)[nH]c4ccccc4c3=O)nc2C)o1
The “activity change, negative = cytotoxicity” value of the first is higher: 11.7% for the first, -24.6% for the second.

First: CN[C@H](CNC(=O)N1CCC[C@@H]([C@@H](OCCNC(=O)OC)c2cccc(Cl)c2)C1)C[C@H]1CCCOC1
Second: CCCN1CCC[C@@H](c2cccc(S(C)(=O)=O)c2)C1
The “activity change, negative = cytotoxicity” value of the first is higher: 2.62% for the first, -1.68% for the second.

Going from Cc1ccccc1N1CCN(S(=O)(=O)C[C@]23CC[C@H](C[C@@H]2NC(=O)[C@@H](N)CCS(C)(=O)=O)C3(C)C)CC1 to CC1=C2C[C@@]3(C)[C@@H](CCC[C@@H]3C)C[C@@]2(O)OC1=O, the “activity change, negative = cytotoxicity” value rises from 3.85% to 7%.

COc1ccc(Oc2c(Cl)cnn(C3c4ccccc4-c4ccccc43)c2=O)cc1 was tested, and the “activity change, negative = cytotoxicity” value was 20.6%.

Going from O=C(O)c1cc(O[C@@H]2O[C@H](CO)[C@@H](O)[C@H](O)[C@H]2O)ccc1O to COC(=O)/C=C/c1ccc(O[C@@H]2O[C@H](CO)[C@@H](O)[C@H](O)[C@H]2O)cc1, the “activity change, negative = cytotoxicity” value rises from 4.08% [at 38.5 µM] to 8.78% [at 38.5 µM].

Going from COc1cc(CO)ccc1O[C@@H]1O[C@H](CO)[C@@H](O)[C@H](O)[C@H]1O to O=C(O)CCc1cc2ccoc2cc1O[C@@H]1O[C@H](CO)[C@@H](O)[C@H](O)[C@H]1O, the “activity change, negative = cytotoxicity” value falls from 5.91% [at 38.5 µM] to 1.86% [at 38.5 µM].

Going from CO[C@H]1c2cc(C(C)C)c(O)c(O)c2[C@@]23CCCC(C)(C)C2[C@@H]1OC3=O (some centres not stated) to CC1C2=CC(=O)OC2(O)CC2C1C(O)CC1C(C)(CO)CCCC21C (configuration not stated), the “activity change, negative = cytotoxicity” value rises from -0.479% [at 38.5 µM] to -0.0985% [at 38.5 µM].

Compared with C=C(C(=O)O)C1CC(OC(=O)CC(C)CC)C2(C)CCCC(=C)C2C1 (configuration not stated), CC1(CO)CCCC2(C)C1C(OC(=O)c1ccccc1)CC1C(=O)OCC12O (configuration not stated) is lower in “activity change, negative = cytotoxicity” value: -0.884% [at 38.5 µM] for the first, -3.76% [at 38.5 µM] for the second.

For COc1cc2c(cc1OC)N1C(=O)C[C@@]34C=CC[N@+]5([O-])CC[C@H]2[C@H](CC3)[C@@]145, the “activity change, negative = cytotoxicity” value was 7.14% [at 38.5 µM].

In the case of C[C@@H]1O[C@@H](O[C@H]2[C@H](O[C@H]3[C@H](O[C@H]4CC[C@@]5(C)C(CC[C@]6(C)C5CC=C5[C@@H]7CC(C)(C)C[C@@H](O)[C@]7(C)CC[C@]56C)[C@@]4(C)CO)O[C@H](C(=O)O)[C@@H](O)[C@@H]3O)O[C@H](CO)[C@H](O)[C@@H]2O)[C@H](O)[C@H](O)[C@H]1O (some centres not stated), the activity change, negative = cytotoxicity is reported as 7.52% [at 11.6 µM].

Compared with COC(=O)c1c(CC=C(C)C)c(OC2OC(CO)C(O)C(O)C2O)c2ccccc2c1OC1OC(CO)C(O)C(O)C1O (configuration not stated), C/C=C(\C)C(=O)OCC1OC(OCC2OC(OC3(CO)OC(CO)C(O)C3O)C(O)C(O)C2O)C(O)C(O)C1O (configuration not stated) is lower in “activity change, negative = cytotoxicity” value: 6.74% [at 25.3 µM] for the first, -3.37% [at 25.3 µM] for the second.

Going from COc1ccc(C2(O)c3c(ccc4c3OC(C)(CCC=C(C)C)C=C4)NC(=O)C2OC)cc1 (configuration not stated) to COc1ccc(/C=C/C(=O)O[C@@H]2[C@@H](OC(C)=O)[C@@H](OC(C)=O)[C@H](O[C@H]3[C@@H]4C=CO[C@@H](O[C@@H]5O[C@H](CO)[C@@H](O)[C@H](O)[C@H]5O)[C@@H]4[C@@]4(CO)O[C@@H]34)O[C@H]2C)cc1, the “activity change, negative = cytotoxicity” value rises from 0% [at 25.3 µM] to 22.7% [at 25.3 µM].

First: COc1cc(C(C)=O)ccc1O[C@@H]1O[C@H](CO[C@@H]2OC[C@@H](O)[C@H](O)[C@H]2O)[C@@H](O)[C@H](O)[C@H]1O
Second: CC(C)(O)C1CC=C(C(=O)OC[C@H]2O[C@@H](OC(=O)C3=CCC(C(C)(C)O)CC3)[C@H](O)[C@@H](O)[C@@H]2O)CC1 (some centres not stated)
The “activity change, negative = cytotoxicity” value of the first is lower: -12.8% [at 25.3 µM] for the first, 0.147% [at 25.3 µM] for the second.

First: CC(C)[C@@H](C(=O)O)N1Cc2c(cc(O)c3c2O[C@]2(C3)[C@H](C)CCC3C(C)(C)[C@H](O)[C@H](O)C[C@@]32C)C1=O (some centres not stated)
Second: CC1CCC2(C(=O)O)CCC3(C)C(=CCC4C5(C)CCC(O)C(C)(C(=O)O)C5CCC43C)C2C1(C)O (configuration not stated)
The “activity change, negative = cytotoxicity” value of the first is lower: -10.5% [at 25.3 µM] for the first, 0.935% [at 25.3 µM] for the second.

First: O=C(O)c1cccc(C(=O)CCC2OC(n3cnc4c(=O)[nH]cnc43)C(O)C2O)c1 (configuration not stated)
Second: CC1CCC2(C(=O)OC3OC(CO)C(O)C(O)C3O)CCC3(C)C(=CCC4C5(C)CCC(O)C(C)(CO)C5CCC43C)C2C1(C)O (configuration not stated)
The “activity change, negative = cytotoxicity” value of the first is higher: 12.2% [at 25.3 µM] for the first, 11% [at 25.3 µM] for the second.

C[C@@H]1O[C@@H](O[C@@H]2[C@@H](O)[C@H](O[C@@H]3[C@@H](O)[C@@H](O)[C@H](O[C@H]4[C@H](OC(=O)[C@]56CCC(C)(C)C[C@H]5C5=CCC7[C@@]8(C)C[C@H](O)[C@H](O[C@@H]9O[C@H](C(=O)O)[C@@H](O)[C@H](O)[C@H]9O)[C@@](C)(CO)C8[C@H](O)C[C@@]7(C)[C@]5(C)C[C@H]6O)O[C@@H](CO)[C@@H]4O)O[C@H]3C)OC[C@H]2O)[C@H](O)[C@H](O)[C@H]1O (some centres not stated) gave an activity change, negative = cytotoxicity of 5.7% [at 6.55 µM].
